# Laboratory results from PubChem BioAssay (NCI).
# Values joined by “and” are separate entries in the source; they are usually repeats but may differ in a detail not shown here. Equal entries are not always repeated. About 83,000 compounds went through this panel and 20% of them were active in at least one assay; those are over-represented in the sample as a whole.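 Step 1: grow cells in 96-well plates. Step 2: add test compound at a single concentration. Step 3: incubate 48 h. Step 4: record percent growth.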 A number with no mark means an inactive call. Active and inactive are the calls of the source. Rule for the calls: active = growth percent below 10; inactive = the rest.
# System: MDA-MB-468 breast
# Experiment: NCI-60 one-dose screen, 48 h (100 = growth as untreated, 0 = no growth, -100 = all killed)
# Conditions: 10 µM unless noted
row,Structure (SMILES),growth
1,CCCCCCN=C(N)CCCCCCCCCCC(N)=NCCCCCC,-8.12% (active)
2,COc1cc2cc(Oc3ccc(NC(=O)Nc4ccc(Cl)c(Cl)c4)cc3)c(C)nc2cc1OCCN1CCOCC1,33.9%
3,Fc1ccc2[nH]cc(-c3nc(-c4c[nH]c5ncccc45)cs3)c2c1,34.9%
4,Nc1ccc2cc(S(=O)(=O)O)cc(O)c2c1N=Nc1ccc(F)cc1,118%
5,O=C(NC(=O)c1ccc(F)c(Cl)c1)NC1CC1,103% and 87.4%
6,O=S(=O)(NC1c2ccccc2Oc2ccccc21)c1cc(Cl)ccc1Cl,78.9%
7,CCCCCCCCn1ccc2cc(NC(=O)Cn3cc(CN4CCOCC4)nn3)ccc21,88.2%
8,C/C(=C\c1ccc2ccccc2c1)[N+](=O)[O-],-22.8% (active)
9,CN1CCN(c2cc(F)c(NC3=C(Cl)C(=O)c4ncccc4C3=O)c(F)c2)CC1,-73.9% (active)
10,O=C(Nc1ccc(I)cc1F)c1cc(Br)ccc1O,-2.63% (active)
11,COc1c(F)cc(-n2c(C(=O)N3CC(F)C3)cc3cccnc32)cc1F,98.4%
12,Cc1cccc2c(=O)c3c(sc12)c(NCCNCCO)nc1ccccc13,-19.1% (active)
13,O=c1cn[nH]c2ccc(Br)cc12,109%
14,Cc1ccc(S(=O)(=O)N2CCC(=O)c3ccccc32)cc1,25.7%
15,COc1ccc(/C=C/C(=O)c2ccc(OC)c(OC)c2)cc1O,65.6%
16,CC(=O)Nc1nc2c(s1)C1=CC[C@H]3[C@@H]4CC[C@H](C(C)=O)[C@@]4(C)CC[C@@H]3[C@@]1(C)CC2,69.7%
17,COCCc1ccc(OCC(O)CNC(C)C)cc1 (stereo not given),113%
18,N#Cc1c(N)n2c(nc1=Nc1ccc([N+](=O)[O-])cc1)sc1cc(Cl)ccc12,79.5%
19,COc1ccc(-c2csc(NC(=O)CSc3nc(C)c(-c4ccccc4)n3Nc3ccccc3)n2)cc1,91.3%
20,CC(C)(Sc1cc(C(C)(C)C)c(O)c(C(C)(C)C)c1)Sc1cc(C(C)(C)C)c(OC(=O)CCC(=O)O)c(C(C)(C)C)c1,47.4%
21,CN1CCN(/C=C2\CC(C(=O)NCc3ccc(Cl)cc3Cl)NC2=O)CC1 (stereo not given),103%
22,COc1cc(-c2cc(-c3cccs3)c(C#N)c(N3CCOCC3)n2)cc(OC)c1OC,55%
23,Cc1cc(=O)n2nc(-c3c[nH]c4ccccc34)sc2n1,88.8%
24,COc1ccc(-c2ccc(NC(=O)Nc3cccc(C(F)(F)F)c3)c(C)n2)cc1,27.5%
25,COc1ccc2c(c1)CCc1c-2n[nH]c1-c1[nH]nc2c1CCc1cc(OC)ccc1-2,-6.6% (active)
